Results: PubChem BioAssay AID1239 (SRMLSC, 2008)
Among all 190,000 compounds or so, about 3,100 (1.6%) were called active. This is one part of a sample in which actives are shown more often than they occur. Unmarked numbers belong to inactive results. Rule as the data show it: active = fold change above about 3.3; inconclusive = no clear call, values can overlap the other calls; inactive = below that.

Experiment: activators of NF-kB expression in neurons, primary screen, cell-based, HTS (AID 1239)
Settings: human neuronal cells, NF-kB reporter expression; at 12.5 µM; active compounds read high

| SMILES | fold change |
| --- | --- |
| COC(=O)c1c(NC(=O)CCCC(=O)O)sc2c1CCCCC2 | 0.98 |
| COc1ccc(CN2CCCC(CNC(=O)c3ccc(F)cc3)C2)cc1OC (stereo unspecified) | 1.13 |
| CCCNS(=O)(=O)c1ccc(CCC(=O)N2CCCC2)cc1 | 1.25 |
| OCCNc1nc2ccccc2[nH]1 | 1.02 |
| O=C(OCc1ccc([N+](=O)[O-])cc1)c1ccccn1 | 1.29 |
| Fc1ccccc1/C=C1\CCCC2=C1Nc1ncnn1C2c1ccccc1F (stereo unspecified) | 4.05 (active) |
| N=C(N)SCc1cccc2ccccc12 | 0.88 |
| CC(=O)Nc1ccc(NC(=O)CN2CCCC(C)C2)c(Cl)c1 (stereo unspecified) | 4.21 (active) |
| Cc1ccc(-c2csc(NC(=O)c3cccs3)n2)cc1 | 1.97 |
| O=C(Nc1ccccc1)c1ccccc1NC(=O)C(F)(F)F | 0.9 |
| O=C1CC(c2ccccc2)=NN1c1ccc([N+](=O)[O-])cc1 | 1.27 |
| COc1cc(C(=O)NCc2ccc(-n3cccc3)cc2)cc(OC)c1OC | 1.25 |
| CC(=O)c1sc(N/N=C\c2ccc(C)cc2)nc1C | 2.4 |
| CC(C)C(=O)Nc1cccc(NC(=O)c2ccc([N+](=O)[O-])cc2Cl)c1 | 1.13 |
| Cn1c(=N)n(CC(O)c2cccs2)c2ccccc21 (stereo unspecified) | 1.08 |
| CN1CCN(CC(=O)Nc2cccc([N+](=O)[O-])c2)CC1 | 1.37 |
| C/C(=N\Nc1ncc(Cl)cc1Cl)c1cccs1 | 4.91 (active) |
| Cc1ccc(Cc2nc(-c3cccc(C)c3)no2)cc1 | 1.99 |
| Cc1ccc2c(=O)oc(N(C)C)nc2c1 | 0.93 |
| Cc1ccc(Nc2nc(-c3ccc(O)cc3O)cs2)nc1 | 5.35 (active) |
| COc1ccc(OCCCC(=O)NCCc2ccccc2)cc1 | 1.08 |
| c1ccc2[nH]c(-c3nc4ccccc4[nH]3)nc2c1 | 2.17 |
| O=C(/C=C\c1cn(-c2ccccc2)nc1-c1cccs1)N1CCOCC1 | 0.42 |
| CCOC(=O)Cn1nnnc1C | 0.94 |
| O=C(O)c1cccc(N=NN2CCCCCC2)c1 | 5.59 (active) |
| COn1c(-c2ccc(Cl)cc2Cl)nc2ncccc21 | 1.29 |

| SMILES | fold change |
| --- | --- |
| O=C(NNc1ncnc2c1cnn2-c1ccccc1)c1ccco1 | 1.27 |
| CCC(C)(C)c1ccc(OCC(=O)N(C)C)c(C(C)(C)CC)c1 | 0.82 |
| O=C(c1ccc(F)cc1)N1CCCC(c2nc(-c3cccs3)no2)C1 (stereo unspecified) | 0.86 |
| CC(C)OC(=O)CN1CCN(c2ccc(Cl)cc2)CC1 | 1.18 |
| O=C(NCc1ccccc1)C1CCCN(c2nc3ccsc3c(=O)s2)C1 (stereo unspecified) | 1.06 |
| NC(=O)Cn1nc([N+](=O)[O-])nc1Oc1ccc(Br)cc1 | 0.99 |
| COc1ccc(NC(=O)Nc2ccc3nsnc3c2)cc1 | 3.98 (active) |
| O=C(OCC#CCSc1nnc(-c2ccncc2)o1)c1sc2ccccc2c1Cl | 1.38 |
| CN(C)c1ccc(C2Nc3ccccc3C(=O)N2NS(=O)(=O)c2ccccc2)cc1 (stereo unspecified) | 0.87 |
| CC(=O)c1sc(NC(=O)c2ccc(C)cc2)nc1C | 3.36 (active) |
| O=C(Nc1ccc2c(c1)OCCO2)C1CCCN(c2ncccn2)C1 (stereo unspecified) | 4.28 (active) |
| Cn1c(N)c(C(=O)COC(=O)/C=C/c2ccc(OC(F)F)cc2)c(=O)n(C)c1=O | 1.25 |
| O=c1oc2ccccc2cc1-c1cn(-c2ccccc2)c(=S)[nH]1 | 0.83 |
| CCCCCc1ccc(-c2ccc(OCC)cc2)nc1 | 1.81 |
| O=C(CSc1ccccc1)Nc1ccc(NC(=O)c2ccco2)cc1 | 1.45 |
| CCc1ccc2oc(-c3ccc(N)cc3)nc2c1 | 5.55 (active) |
| COc1cc(SC)ccc1C(=O)Nc1cc(C)ccn1 | 1.01 |
| Cc1ccc(S(=O)(=O)N(CC(=O)NN=C2CCN(C)CC2)c2ccc(F)cc2)cc1 | 0.83 |
| COc1ccc(C2=NOC(COC(=O)c3ccc4ccccc4n3)C2)cc1 (stereo unspecified) | 1.25 |
| CCOC(=O)/C(=N\Nc1ccccc1Cl)N(C)C1CCS(=O)(=O)C1 (stereo unspecified) | 0.99 |
| N/C(=N\OC(=O)CCc1ccccc1)c1cccnc1 | 1.31 |
| Cc1nc(-c2ccc(Cl)cc2)sc1C(=O)CBr | 1.42 |
| Cc1ccc(NC(=O)Nc2ccc3oc(C)nc3c2)cc1 | 5.03 (active) |
| Cc1csc(NC(=O)CN2CCCCCC2)n1 | 1.18 |
| Cc1cccc(-n2c(O)c(C=Nc3ccccc3N)c(=O)[nH]c2=O)c1 | 4.16 (active) |
